Shown are actives, neighbours in structure and some others; about 1.4% of the full set was active somewhere.
N370S GC mod – N370S glucocerebrosidase modulation, Gaucher chaperone candidate; 0.092% of 330,000 active; P04062; N370S GC spleen homogenate, 4MU-glucoside fluorescence; Potency, µM (top dose mostly 59.4 µM), for inactives: top-dose activity change, negative = inhibition, most hits filed as inhibitors;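 note: potency is the fitted concentration of half-maximal effect; 0% = full enzyme activity and -100% = no enzyme basal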
rTrxR1 inhibitor – rat TrxR1 inhibition. O89049. recombinant rTrxR1, NADPH fluorescence consumption, selenite substrate. Potency, µM (series often up to 114 µM), for inactives: at the top dose activity change, negative = inhibition, most hits filed as inhibitors. 1% of 390,000 active. AID 588453; note: potency is the fitted concentration of half-maximal effect; % is set by controls: 0 for no effect and ±100 for the full control effect; nearly all actives have a fitted effect of over 65% in size
Target sequence (O89049 whole entry, looked up): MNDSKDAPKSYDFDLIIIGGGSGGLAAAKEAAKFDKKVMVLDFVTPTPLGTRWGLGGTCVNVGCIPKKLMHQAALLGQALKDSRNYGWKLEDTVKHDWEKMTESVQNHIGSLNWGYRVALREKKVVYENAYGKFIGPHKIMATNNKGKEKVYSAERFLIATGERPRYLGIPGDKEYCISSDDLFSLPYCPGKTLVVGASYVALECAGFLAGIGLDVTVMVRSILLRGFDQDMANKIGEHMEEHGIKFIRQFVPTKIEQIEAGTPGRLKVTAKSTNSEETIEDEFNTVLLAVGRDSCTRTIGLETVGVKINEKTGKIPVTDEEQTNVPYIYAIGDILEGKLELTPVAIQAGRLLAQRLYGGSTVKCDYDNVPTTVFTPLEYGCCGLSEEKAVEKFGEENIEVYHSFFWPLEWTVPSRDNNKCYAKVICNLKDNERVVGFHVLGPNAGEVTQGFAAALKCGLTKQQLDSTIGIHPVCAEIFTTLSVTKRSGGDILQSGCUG
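Rat TrxR1 (90 nM in the dispensed reagent) was pre-reduced with 400 uM NADPH for 5 min at room temperature, then incubated with compound for 15 min. After 400 uM selenite was added, NADPH fluorescence (Ex 340/Em 450 nm) was followed for 8 min.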
A-T KAP1 phos – potential ataxia-telangiectasia treatments restoring KAP-1 phosphorylation; F2112 A-T fibroblasts, KAP-1 phosphorylation AlphaLISA; neocarzinostatin DNA damage 30 min before lysis; AID 485349; 0.19% of 320,000 active; Potency, µM (series often up to 57.5 µM), for the others: at the highest dose activation, hits mostly activators; note: potency is the fitted concentration of half-maximal effect; % of control where 0% means no effect; nearly all actives have a fitted effect of over 45% in size
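hTERT-immortalized A-T patient fibroblasts (F2112), 500 cells/well in OPTI-MEM, 1% FBS, got compounds for 60 min, then NCS for 30 min at 37C. Lysates were then assayed for phospho-KAP-1 by AlphaLISA (anti-pKAP1 donor, anti-KAP1 acceptor beads), 6 hr at 25C.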
TrxR1 substrate – substrates of rat thioredoxin reductase 1. O89049. purified TrxR1 substrate turnover, NADPH consumption readout. Potency, µM (titrated, usually from 114 µM), without a hit: at the highest dose activity change, negative = substrate turnover. 0.01% of 390,000 active; note: potency is the fitted concentration of half-maximal effect; % is set by controls: 0 for no effect and ±100 for the full control effect; nearly all actives have a fitted effect of over 50% in size
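Rat TrxR1, dispensed at 90 nM, was prereduced with 400 uM NADPH (final) for 5 min at ~22 deg C, then incubated with compound 15 min before 400 uM selenite. A first-read NADPH fluorescence drop versus no-compound background flagged substrates.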
pAkt inh – blocks phosphorylation of Akt | activity change, % for hits at 50 µM | Neuro2A IGF-stimulated pAkt S473 HTRF, 20 min; hits give low values | 0.32% of 360,000 active; in the data active = activity change below about -80%; inconclusive = mostly about -51% to -80%; note: % is set by controls: 0 for no effect and ±100 for the full control effect
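Neuro2A cells in DMEM with 0.5% FBS, overnight at 37 deg C, given compound at single 50 µM final, then IGF (6 nM final) for 20 min at 37 deg C. Lysed; phospho-Akt Ser473 by HTRF after 24 h, 665/615 ratio.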
Pin1 inh – human Pin1 inhibition | Q13526 | Pin1 FP peptide displacement, HiFluor488, 10 min | 0.009% of 390,000 active | Potency, µM (highest dose often 115 µM), for inactives: at the top dose activity, negative = inhibition, most hits filed as inhibitors; active = well fitted inhibition curve with a large enough effect in the polarisation, with a control signal flat, not every such curve was filed as active; inconclusive = small, poorly fitted or top-dose-only effect, or effect the other way, or a change in a side signal; inactive = no such curve, though single readings can be large or run the other way; the % refers to the polarisation; note: potency is the fitted concentration of half-maximal effect; % is set by controls: 0 for no effect and ±100 for the full control effect
* marks the source's active call; other numbers are inactive results; i = inactive; ? = inconclusive; . = not tested or not shown; [ ] = remark or other dose. Unless noted, calls come from the whole dose curve; as a rule, active = well fitted curve in the direction sought with a large enough effect; inconclusive = small, poorly fitted or top-dose-only effect, or another doubt; inactive = no such curve, though single readings can be large; an effect the other way counts as inactive or inconclusive.

SMILES	N370S GC mod	rTrxR1 inhibitor	A-T KAP1 phos	TrxR1 substrate	pAkt inh	Pin1 inh
CCOc1ccc(C(=O)CC(C(=O)O)N2CCN(Cc3ccccc3)CC2)cc1 (stereo not given)	.	16µM*	11%	-9%	i	13%
CC(C)(C)c1ccc(C(=O)NCC(c2cccs2)S(=O)(=O)c2ccccc2)cc1 (stereo not given)	.	15%[57.1 µM]	.	0%[57.1 µM]	.	12%
COc1cc2[nH]c(=S)nc(Nc3ccc(NC(C)=O)cc3)c2cc1OC	0%	10µM*	19%	-2%	i	-9%
COc1ccc(-c2nc(C)c(CCNC(=O)c3ccco3)s2)cc1	.	16%[57.1 µM]	.	20%[57.1 µM]	.	8%
Cc1cccc(CCn2c(=O)c3ccccc3n(Cc3ccccc3C)c2=O)c1	.	8%	.	-7%	.	4%
O=C(CSc1nnc(COc2ccc(Cl)cc2)o1)Nc1ccccc1	.	7%	.	-5%	.	16%
CCCS(=O)(=O)c1ncc(Cl)c(C(=O)N2CCN(c3ccc(OC)cc3)CC2)n1	.	8.9µM*	.	5%[57.1 µM]	.	4%
CN(Cc1ccccc1)c1nc2c(c(=O)[nH]c(=O)n2C)n1Cc1ccccc1	12%	-3%	-11%	0%	i	0%
CCCCCCc1ccc(C(=O)CCN(C)C)cc1	.	10µM*	.	-1%	.	3%
Nc1ncnc2c1nc(Sc1ccc(Cl)cc1)n2[C@H]1OC2COP(=O)(O)O[C@@H]2C1O (stereo not given in full)	.	-12%[57.1 µM]	.	-3%[57.1 µM]	.	.
CCNC(=O)c1ccc2nc(-c3ccccc3)c(-c3ccccc3)nc2c1	.	-19%	.	7%	.	4%
O=C(c1ccc(Br)o1)N1CCC(c2nc3ccccc3[nH]2)CC1	0%	45µM*	2%	-3%	i	13%
Cc1ccc(CN2CCSc3ccc(C(=O)N4CCN(c5cccc(C)c5C)CC4)cc32)cc1	.	12%	.	3%	.	1%
CNC(=O)c1cnn(-c2nc(-c3ccc(OC)cc3)cs2)c1C(F)(F)F	1%	-1%	-2%	-5%	i	-3%
CCOC(=O)C1CCN(C(c2ccc(OCC)cc2)c2c(O)cc(C)n(CCOC)c2=O)CC1 (stereo not given)	.	25µM*	.	-3%[57.1 µM]	.	?
CN(C)S(=O)(=O)n1cnc2ccccc21	-5%	-15%	5%	-10%	i	1%
CC(C)(C)n1ncc2c(=O)n(Cc3cc(C(F)(F)F)ccc3Cl)cnc21	.	1%	.	-4%	.	.
COc1cccc(N2CCN(c3c(C#N)c(C(F)(F)F)nn3C)CC2)c1	-4%	-7%	3%	-9%	i	11%
COc1ccc(S(=O)(=O)n2nc(OC(=O)c3ccncc3)cc2N)cc1	3%	28µM*	21%	2%	i	3%
O=C1C=CC(=O)N1	2%	2µM*	-8%	6%	i	-6%
Nc1c(-c2nc(-c3ccccc3Cl)no2)nnn1-c1ccccc1F	.	15%	.	1%	.	16%
O=C(CN1C(=O)CC(c2ccc(F)cc2)=Nc2ccccc21)NCc1ccccc1Cl	.	12%[57.1 µM]	.	-8%[57.1 µM]	.	0%
C/C(=N\OC(=O)c1ccc(C)cc1)c1c(C)nc2cc(C)ccn12	-3%	28µM*	5%	11%[57.1 µM]	i	?
NC(=O)[C@H]1CC2(CC(c3cccc(NC(=O)COc4ccc(Cl)cc4)c3)=NO2)CN1C(=O)CC(c1ccccc1)c1ccccc1 (stereo not given in full)	-6%	19%	-13%	0%	i	28%
CCN(CC)CCCOc1cc2nc(N3CCCN(C)CC3)nc(NC3CCN(C)CC3)c2cc1OC	.	-23%	.	81%	.	.
O=C1CCc2cc([S+](=O)([O-])NC3CCOCC3)ccc2N1	.	.	.	.	.	3%
CCOC(=O)N1CCN(Cc2c(O)ccc3ccccc23)CC1	7%	13µM*	-11%	11%	i	1%
CC(NC(=O)/C(C#N)=C/c1ccc(Cl)c([N+](=O)[O-])c1)c1ccccc1 (stereo not given)	2%	40µM*	.	-5%	i	2%
O=C(/C=C/c1ccco1)N1CCN(c2ncccn2)CC1	-3%	40µM*	1%	-9%	i	6%

Bioassay records deposited in PubChem BioAssay by National Center for Advancing Translational Sciences (NCATS).
